Sampled rows, rich in hits. Any-hit rate of the full collection: about 1.7%.
TrxR1 substrate – substrates of rat thioredoxin reductase 1; O89049; purified TrxR1 substrate turnover, NADPH consumption readout; Potency, µM (top dose mostly 114 µM), for the others: top-dose activity change, negative = substrate turnover; actives 0.01% (n = 390,000); AID 588456; further: on the % scale 0 is the no-effect control and ±100 the full control effect; nearly all actives have a fitted effect of over 50% in size
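Rat TrxR1, dispensed at 90 nM, was prereduced with 400 uM NADPH (final) for 5 min at ~22 deg C, then incubated with compound 15 min before 400 uM selenite. A first-read NADPH fluorescence drop versus no-compound background flagged substrates.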
IDH1 R132H inh – blocks human mutant IDH1 R132H enzyme; O75874; IDH1-R132H enzyme, NADPH consumption, diaphorase/resazurin fluorescence; Potency, µM (top dose mostly 76.6 µM), for inactives: at the top dose activity change, negative = inhibition, hits mostly inhibitors; actives 0.093% (n = 390,000); AID 602179; further: on the % scale 0 is the no-effect control and ±100 the full control effect; nearly all actives have a fitted effect of over 65% in size
Target sequence (O75874 whole entry R132H, stated change not applied): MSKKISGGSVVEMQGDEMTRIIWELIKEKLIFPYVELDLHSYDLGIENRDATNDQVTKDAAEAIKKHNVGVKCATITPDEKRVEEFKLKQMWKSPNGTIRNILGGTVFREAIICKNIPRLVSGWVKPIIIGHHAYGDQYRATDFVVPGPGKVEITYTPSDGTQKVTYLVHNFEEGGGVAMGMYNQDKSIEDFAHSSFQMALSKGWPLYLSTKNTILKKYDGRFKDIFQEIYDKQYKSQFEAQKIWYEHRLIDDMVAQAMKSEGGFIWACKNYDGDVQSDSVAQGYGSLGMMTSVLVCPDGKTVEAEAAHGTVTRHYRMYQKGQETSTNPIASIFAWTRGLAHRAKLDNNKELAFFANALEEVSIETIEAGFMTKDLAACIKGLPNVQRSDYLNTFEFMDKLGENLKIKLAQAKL
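IDH1-R132H (0.5 ug/mL) preincubated 30 min with compound, then NADPH (0.016 mM) and alpha-KG (2 mM) added; 80 min at RT, pH 7.5. Remaining NADPH coupled via diaphorase/resazurin to fluorescence (540/590 nm); concentration-response curves normalized to no-enzyme control.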
TrxR1 inh – inhibitors of rat thioredoxin reductase 1; recombinant rTrxR1, NADPH fluorescence consumption, selenite substrate; Potency, µM (top dose mostly 114 µM), without a hit: top-dose activity change, negative = inhibition, usual class: inhibitors; actives 1% (n = 390,000); further: on the % scale 0 is the no-effect control and ±100 the full control effect; nearly all actives have a fitted effect of over 65% in size
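Rat TrxR1 (90 nM in the dispensed reagent) was pre-reduced with 400 uM NADPH for 5 min at room temperature, then incubated with compound for 15 min. After 400 uM selenite was added, NADPH fluorescence (Ex 340/Em 450 nm) was followed for 8 min.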
ALOX12 inh – blocks human arachidonate 12S-lipoxygenase; P18054; purified 12hLO, xylenol orange hydroperoxide absorbance; Potency, µM (top dose mostly 108 µM), inactives show top-dose activity change, negative = inhibition, usual class: inhibitors; actives 1.1% (n = 580,000); AID 1671190; further: on the % scale 0 is the no-effect control and ±100 the full control effect
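Hydroperoxide product was detected by ferrous iron/xylenol orange as the 573 to 405 nm absorbance ratio. Arachidonic acid at 40 uM (final) was turned over for 30 min at room temperature by 150 nM human 12hLO, pH 7.0 Hepes buffer, after 15 min compound preincubation.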
Anesthetic bind – candidate novel general anesthetic via apoferritin binding | Potency, µM (series often up to 77.5 µM), for inactives: at the top dose activity change, negative = displacement, actives largely listed as inhibitors | apoferritin/1-aminoanthracene competitive binding, fluorescence | P02791 | actives 0.074% (n = 350,000) | AID 485281; further: on the % scale 0 is the no-effect control and ±100 the full control effect; nearly all actives have a fitted effect of over 20% in size
Target sequence (P02791 2-175 limits assumed): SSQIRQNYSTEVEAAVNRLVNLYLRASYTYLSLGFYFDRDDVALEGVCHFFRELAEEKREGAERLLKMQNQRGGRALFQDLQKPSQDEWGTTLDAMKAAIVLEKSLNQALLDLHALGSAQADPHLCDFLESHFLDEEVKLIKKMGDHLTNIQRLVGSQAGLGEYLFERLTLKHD
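Probe: 1-aminoanthracene (50% saturated, PBS). Protein: horse-spleen apoferritin, 10 uM. Incubation: 10 min, room temperature. Detection: 380 nm excitation, 535 nm emission. Analysis: normalized response, four-parameter Hill.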
GRP78 ERSR act – induces the endoplasmic reticulum stress response in human glioma cells | U87-MG GRP78 promoter luciferase reporter, 16 h | Potency, µM, for the others: top-dose activation, actives largely listed as activators | actives 0.02% (n = 420,000) | AID 602332; further: series mostly up to about 76 µM; % of control where 0% means no effect; nearly all actives have a fitted effect of over 35% in size
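Stably transfected U87-MG human glioma cells carrying a GRP78-based luminescent sensor were seeded at 1000 cells/well, pin-dosed with compounds and incubated 16 h. Luciferase reagent was then added, and end-point luminescence was read after 10 min at room temperature.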
* marks the source's active call; other numbers are inactive results; i = inactive; ? = inconclusive; . = no result given; [ ] = another dose, or the depositor's remark. The call rests on the fitted dose curve; in most records, active means well fitted curve in the direction sought with a large enough effect; inconclusive means small, poorly fitted or top-dose-only effect, or another doubt; inactive means no such curve, though single readings can be large; an effect the other way counts as inactive or inconclusive. Potency means the concentration at half of the fitted maximal effect.

SMILES	TrxR1 substrate	IDH1 R132H inh	TrxR1 inh	ALOX12 inh	Anesthetic bind	GRP78 ERSR act
CC1(CCCCc2ccccc2)COc2ccc(C(=O)NC3CCOCC3)cc2N1 (centres undefined)	.	.	.	-5.9%[176 µM]	.	.
Cc1nc(-c2ccc3c(c2)-c2ccccc2C3)cs1	.	.	.	0.316µM*	.	.
O=C(Nc1ccc(S(=O)(=O)N2CCCCCC2)cc1)c1[nH]ncc1[N+](=O)[O-]	.	.	.	0.0%	12.6µM*	.
CCCCCCCCCCCCCCCC[n+]1ccc(CC(O)c2c(C)[nH]c3ccccc23)c2ccccc21 (centres undefined)	3.9%	.	-9.7%	.	.	-11.8%
CN1C(=O)CS(=O)(=O)C12CCN(C(=O)c1ccoc1)CC2	.	.	.	8.1%	.	.
O=C(/C=C/c1ccco1)N(Cc1cccc(Br)c1)C1CCS(=O)(=O)C1 (centres undefined)	8.6%[57.1 µM]	10.3%	10µM*	?	-16.7%	-3.2%
CCCN1C(=O)Cc2ccccc2C1C(=O)NCc1cc(OC)ccc1OC (centres undefined)	.	.	.	-4.0%	.	.
CCOc1ccc(NC2=NCC(=O)N2Cc2cccs2)cc1	8.3%	8.3%	14.2%	35.5µM*	-2.8%	3.5%
O=C(Cc1ccsc1)NCCC1CCN(C(=O)Nc2ccc(F)cc2F)CC1	.	.	.	2.2%	.	.
C/C(=N\NC(=O)C1CC1)c1ccco1	.	.	.	3.5%	.	.
Cc1ccc(CN(C)C(C)C(=O)N(C)CC(=O)Nc2ccccc2C(F)(F)F)cc1 (centres undefined)	.	.	.	20.4%	.	.
Cc1ccc(C(=O)Sc2cccccc2=O)cc1	2.8%[57.1 µM]	-4.1%	0.631µM*	?	7.0%	6.6%
CC(=O)N1CCC(N[C@@H]2CO[C@H](CNC(=O)c3cccs3)[C@H]2O)CC1	.	.	.	19.0%[176 µM]	.	.
O=S(=O)(c1ccc(NC(=S)NC23CC4CC(CC(C4)C2)C3)cc1)N1CCCCC1	.	9.6%	.	44.7µM*	.	-5.3%
COc1ccc(Cc2n[nH]c(=S)o2)cc1	13.2%[57.1 µM]	10.7%	12.0%[57.1 µM]	-7.1%	-14.7%	1.5%
O=C(/C=C/c1ccco1)N(Cc1cccc(Cl)c1)C1CCS(=O)(=O)C1 (centres undefined)	6.6%[57.1 µM]	-1.4%	8.91µM*	0.0%	5.5%	-9.4%
CCn1cc(S(=O)(=O)N2CCOc3ccc(CN4CCCCCC4)cc3C2)cn1	.	.	.	29.9%	.	.
COc1ccc(N(C(=O)CCl)C(C(=O)NC2CCCCC2)c2cccnc2)cc1 (centres undefined)	1.7%	2.7%	15.8µM*	?	-14.7%	-11.7%
Nc1c(C(=O)Nc2ccccc2)sc2nc(-c3ccco3)ccc12	15.2%	11.6%	3.98µM*	-14.3%	3.8%	3.3%
Cc1ccc(-c2nc(C(=O)NCc3ccc(OC(C)C)cc3)no2)cc1	.	.	.	16.8%	.	.
Nc1c(C(=O)NCC2CCCO2)sc2nc3c(c(-c4ccco4)c12)CC/C3=C\c1ccco1 (centres undefined)	-14.0%	4.4%	14.1µM*	?	1.6%	-5.5%
NC(=O)COC[C@@H]1CN(C2CCSCC2)C[C@H]1c1ccncc1	.	.	.	50.0%	.	.
COc1ccccc1C(CCN(Cc1cccs1)C(C)=O)c1ccco1 (centres undefined)	-1.5%	2.0%	44.7µM*	?	?	-4.0%
N#CCc1ccc(NC(=O)/C=C/c2ccc([N+](=O)[O-])o2)cc1	-9.5%	0.0%	15.8µM*	.	-11.3%	-14.0%
CN(C)C[C@@H]1CN(C2CCOCC2)C[C@H]1NC(=O)c1ccc2c(c1)OCO2	.	.	.	87.2%	.	.
SMILES	TrxR1 substrate	IDH1 R132H inh	TrxR1 inh	ALOX12 inh	Anesthetic bind	GRP78 ERSR act
N#C/C(=C\c1ccccc1)c1ccccn1	-12.7%	6.2%	-13.9%	-22.6%	-23.2%	9.7%
CCCCn1nc(C)c2c(C(F)(F)F)cc(-c3ccc(Br)cc3)nc21	.	.	.	-8.2%	.	.
COc1ccccc1N1CCN(Cc2cc(Br)c(O)c3ncccc23)CC1	12.4%[57.1 µM]	1.4%	?	35.5µM*	-13.2%	-4.5%
CC(C)n1c(-c2ccc(C(C)(C)C)cc2)n[nH]c1=S	-1.6%	3.7%	-14.2%	15.8µM*	?	-0.1%
COC(=O)C1CCN(Cc2cc(=O)oc3ccc(Cl)cc23)CC1	.	.	.	15.8µM*	.	.
COc1ccc(C2/C(=C(\O)c3ccc4c(c3)CC(C)O4)C(=O)C(=O)N2Cc2cccnc2)c(OC)c1 (centres undefined)	-2.9%	-3.1%	-4.1%	11.2µM*	-23.0%	-2.0%
O=C(Sc1nnc(-c2ccccc2)o1)N1c2ccccc2Sc2ccccc21	5.4%	6.2%	17.1%	10µM*	-5.5%	-1.1%
CC1CCc2c(nc3ccc4ccccc4c3c2-c2cccc(O)c2)C1 (centres undefined)	.	.	.	4.47µM*	.	.
O=C(NC1CCCCC1)C(c1cccnc1)N(C(=O)CCl)c1ccccc1Cl (centres undefined)	-19.4%[57.1 µM]	0.3%	2.7%[57.1 µM]	-27.7%	7.2%	-10.8%
N#C/C(=C\c1ccc([N+](=O)[O-])o1)C(=O)Nc1ccc(F)cc1	7.2%	11.7%	3.16µM*	44.7µM*	-20.8%	1.7%
Cc1nc(C2(C)CCN(C(=O)c3cnccn3)CC2)no1	.	.	.	19.6%	.	.
COC(=O)C1CN(C2CCCC2)CCS(=O)(=O)N1Cc1cn(Cc2ccc(F)cc2)nn1 (centres undefined)	.	.	.	107.0%	.	.
Cc1sc(NC(=O)c2ccco2)c(C(c2cccnc2)N2CCCC2)c1C (centres undefined)	-1.6%	-8.2%	7.94µM*	-15.5%	-5.8%	0.3%
COC(=O)c1nnn(CC(=O)Nc2ccccc2Cl)c1C(=O)OC	.	.	.	-1.4%	.	.
C[C@H]1CN([C@@H](C)CO)S(=O)(=O)c2ccc(C#CC3CC3)cc2O[C@H]1CN(C)C(=O)c1cccnc1	.	-10.5%	.	?	.	-3.9%
O=C(c1ccc2cc[nH]c2c1)N1CCC(N2CC(OCC3CC3)C23CCCCC3)CC1 (centres undefined)	.	.	.	14.1%	.	.
Cc1ccc2c(c1)c1c(n2CC(O)CNC2CCCCC2)CCCC1 (centres undefined)	5.2%[57.1 µM]	-4.9%	0.3%[57.1 µM]	28.2µM*	-14.9%	-4.4%
COc1ccc(C(=O)/C=C/C(=O)N(Cc2ccc3c(c2)OCO3)C(C(=O)NC2CCCCC2)c2ccncc2)c(O)c1 (centres undefined)	1.2%	0.2%	14.0%	-6.7%	-21.0%	-3.6%
Nc1ccc(-c2nc3cc(N)ccc3o2)cc1	59.5%	5.6%	14.2%	14.0%	242.2%	-8.1%
COc1ccccc1-c1ccnc(-n2ncc(C(=O)N(C)C(C)c3ccon3)c2C2CC2)n1 (centres undefined)	.	.	.	2.2%	.	6.1%
CCC(=O)Nc1ccc(Cl)c(NC(=O)c2ccc3c(c2)OCCO3)c1	.	.	.	42.6%	.	.
Cc1ccc(S(=O)(=O)N2CCN(Cc3cc(=O)oc4cc(O)c(Cl)cc34)CC2)cc1	.	.	.	44.7µM*	.	.
